Laboratory results published in PubChem BioAssay (NCI).
“And” between values parts separate entries of the source, which are not always exact repeats. Equal entries are not always repeated. This is part of a sample that, as a whole, favours compounds with a hit. Of some 79,000 tested, about 15% had one in any assay. Values without a mark were called inactive. The source made the active and inactive calls. Cut-off read from the data, not from the text of the source: active = growth inhibition above about 70%; inactive = the rest.

Experiments:
[1] = NCI Yeast Anticancer Drug Screen. Data for the rad50 strain (AID 155);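 note: 0% = growth of vehicle-only cultures of the same strain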; settings: S. cerevisiae rad50 strain growth inhibition, hits give high values
Outline: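 DNA repair mutant yeast, compound exposure, growth read-out; inhibition is taken relative to vehicle.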

[2] = NCI Yeast Anticancer Drug Screen. Data for the mec2-1 strain (AID 157); settings: S. cerevisiae mec2-1 strain, hits give high values
Outline: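 Readout is yeast growth inhibition, normalised to vehicle-treated controls, in the mec2-1 strain exposed to compound.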

[3] = NCI Yeast Anticancer Drug Screen. Data for the sgs1 mgt1 strain (AID 161);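 note: 0% = growth of cultures given vehicle only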; settings: S. cerevisiae sgs1 mgt1 strain, hits give high values
Outline: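 Compounds are added to genetically altered yeast, and growth is compared with cultures given vehicle alone to give percent inhibition.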

[4] = NCI Yeast Anticancer Drug Screen. Data for the cln2 rad14 strain (AID 165);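 note: 0% = growth equal to vehicle treated cultures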; settings: S. cerevisiae cln2 rad14 strain, hits give high values
Outline: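 Relative to vehicle controls, growth inhibition of compound-treated cln2 rad14 yeast was recorded.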

[5] = NCI Yeast Anticancer Drug Screen. Data for the bub3 strain (AID 167); settings: S. cerevisiae bub3 mutant strain, hits give high values
Outline: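 In this screen, a yeast mutant lacking normal mitotic checkpoint function is challenged with compound. Relative growth versus vehicle gives the inhibition value.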

[6] = NCI Yeast Anticancer Drug Screen. Data for the mlh1 rad18 strain (AID 175); settings: S. cerevisiae mlh1 rad18 strain growth inhibition, hits give high values
Outline: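 Test agents were incubated with a yeast strain of defined genotype (DNA damage repair defect). Inhibition of growth was derived by comparison with vehicle-exposed cultures.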

[7] = NCI Yeast Anticancer Drug Screen. Data for the rad50EPP+ strain (AID 151);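 note: 0% = growth of vehicle-treated control cultures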; settings: S. cerevisiae rad50 mutant strain, hits give high values
Outline: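 Exposing the rad50EPP+ strain to each compound, growth was compared with vehicle-only cultures to give inhibition.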

[8] = NCI Yeast Anticancer Drug Screen. Data for the mgt1 strain (AID 153); settings: S. cerevisiae mgt1 mutant growth inhibition, hits give high values
Outline: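 Genetically defined yeast (mgt1) treated with compound; inhibition of growth expressed against vehicle-treated controls.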

[9] = NCI Yeast Anticancer Drug Screen. Data for the rad14 strain (AID 159);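 note: 0% = growth of vehicle-treated control cultures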; settings: S. cerevisiae rad14 strain growth inhibition, hits give high values
Outline: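 DNA repair-defective yeast, compound-exposed; % growth inhibition derived by comparison with vehicle-treated controls.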

[10] = NCI Yeast Anticancer Drug Screen. Data for the CLN2oe strain (AID 163);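 note: 0% = growth of vehicle-only control cultures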; settings: S. cerevisiae CLN2oe strain, hits give high values
Outline: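 Values reflect how much compound exposure reduced yeast growth, referenced to vehicle-exposed cells. Assay organism is a strain with a defined genetic change affecting cell-cycle control.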

[11] = NCI Yeast Anticancer Drug Screen. Data for the wt2 strain (AID 169);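 note: 0% = growth of vehicle-treated yeast cultures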; settings: S. cerevisiae wt2 strain growth inhibition, hits give high values
Outline: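 Values express reduction in yeast growth under compound treatment, referenced to vehicle-treated cells.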

[12] = NCI Yeast Anticancer Drug Screen. Data for the mlh1 strain (AID 171);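 note: 0% = growth of vehicle-treated control cultures of the same strain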; settings: S. cerevisiae mlh1 strain growth inhibition, hits give high values
Outline: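 Steps: expose the defined-mutant yeast strain to compound; expose a parallel culture to vehicle; measure growth; express compound effect as inhibition relative to the vehicle culture.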

[13] = NCI Yeast Anticancer Drug Screen. Data for the sgs1 strain (AID 173);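 note: 0% = growth of vehicle-only control cultures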; settings: S. cerevisiae sgs1 mutant, hits give high values
Outline: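 Treat defined-mutant yeast with compound; measure growth; calculate inhibition relative to vehicle-treated cells.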

[14] = NCI Yeast Anticancer Drug Screen. Data for the rad18 strain (AID 177); settings: S. cerevisiae rad18 mutant growth inhibition, hits give high values
Outline: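 A genetically defined yeast mutant impaired in DNA damage repair was treated with test compounds, then its growth was measured against cultures receiving vehicle alone.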

[15] = at 5.0 µM (retest, dose inferred, filed as 0.5)
[16] = at 50.0 µM (retest, dose inferred, filed as 5.0)

SMILES: COc1nc(N)c(N=CC(OC(C)=O)C(OC(C)=O)C(COC(C)=O)OC(C)=O)c(=O)n1C (stereo not given)
- growth inhibition [1, 15]: -3% and -10% and 6%
- growth inhibition [1, 16]: -9% and -4% and -19%
- growth inhibition [2, 15]: 24% and -10% and 7%
- growth inhibition [2, 16]: 3% and 1% and 5%
- growth inhibition [3, 15]: 8% and 6% and 29%
- growth inhibition [3, 16]: 13% and -2% and -3%
- growth inhibition [4, 15]: -6% and 1% and 6%
- growth inhibition [4, 16]: -13% and 6% and 19%
- growth inhibition [5, 15]: 10% and 11% and 13%
- growth inhibition [5, 16]: -7% and -8% and -4%
- growth inhibition [6, 15]: -3% and -20% and -25%
- growth inhibition [6, 16]: 0% and -18% and -21%

SMILES: Cc1nc2ccccc2c(=O)n1NC(=O)c1ccc(CS)cc1
- growth inhibition ([7]; at 1.2 µM): -9%
- growth inhibition ([7]; at 3.7 µM): 4%
- growth inhibition ([7]; at 11.0 µM): -3%
- growth inhibition ([7]; at 33.0 µM): 23%
- growth inhibition ([7]; at 100.0 µM): 85% (active)
- growth inhibition ([8]; at 1.2 µM): -11%
- growth inhibition ([8]; at 3.7 µM): -12%
- growth inhibition ([8]; at 11.0 µM): -17%
- growth inhibition ([8]; at 33.0 µM): 6%
- growth inhibition ([8]; at 100.0 µM): 86% (active)
- growth inhibition ([2]; at 1.2 µM): -16%
- growth inhibition ([2]; at 3.7 µM): -4%
- growth inhibition [2, 15]: -27%
- growth inhibition ([2]; at 11.0 µM): -13%
- growth inhibition ([2]; at 33.0 µM): 23%
- growth inhibition [2, 16]: 1%
- growth inhibition ([2]; at 50.0 µM): 76.2% (active)
- growth inhibition ([2]; at 100.0 µM): 97% (active)
- growth inhibition ([9]; at 1.2 µM): -21%
- growth inhibition ([9]; at 3.7 µM): -23%
- growth inhibition ([9]; at 11.0 µM): -25%
- growth inhibition ([9]; at 33.0 µM): 26%
- growth inhibition ([9]; at 100.0 µM): 95% (active)
- growth inhibition [3, 15]: -14%
- growth inhibition [3, 16]: 3%
- growth inhibition ([3]; at 50.0 µM): 65.5%
- growth inhibition ([10]; at 1.2 µM): 2%
- growth inhibition ([10]; at 3.7 µM): -17%
- growth inhibition ([10]; at 11.0 µM): -6%
- growth inhibition ([10]; at 33.0 µM): 22%
- growth inhibition ([10]; at 100.0 µM): 95% (active)
- growth inhibition [4, 15]: -29%
- growth inhibition [4, 16]: 6%
- growth inhibition ([4]; at 50.0 µM): 31.9%
- growth inhibition ([5]; at 1.2 µM): 16%
- growth inhibition ([5]; at 3.7 µM): -6%
- growth inhibition [5, 15]: -13%
- growth inhibition ([5]; at 11.0 µM): 16%
- growth inhibition ([5]; at 33.0 µM): 45%
- growth inhibition [5, 16]: 41%
- growth inhibition ([5]; at 50.0 µM): -8.65%
- growth inhibition ([5]; at 100.0 µM): 96% (active)
- growth inhibition ([11]; at 1.2 µM): 4%
- growth inhibition ([11]; at 3.7 µM): 7%
- growth inhibition ([11]; at 11.0 µM): 9%
- growth inhibition ([11]; at 33.0 µM): 16%
- growth inhibition ([11]; at 100.0 µM): 92% (active)
- growth inhibition ([12]; at 1.2 µM): 0%
- growth inhibition ([12]; at 3.7 µM): 12%
- growth inhibition ([12]; at 11.0 µM): 16%
- growth inhibition ([12]; at 33.0 µM): 36%
- growth inhibition ([12]; at 100.0 µM): 95% (active)
- growth inhibition ([13]; at 1.2 µM): 15%
- growth inhibition ([13]; at 3.7 µM): 11%
- growth inhibition ([13]; at 11.0 µM): 20%
- growth inhibition ([13]; at 33.0 µM): 61%
- growth inhibition ([13]; at 100.0 µM): 95% (active)
- growth inhibition [6, 15]: -51%
- growth inhibition [6, 16]: 71% (active)
- growth inhibition ([6]; at 50.0 µM): 65%
- growth inhibition ([14]; at 1.2 µM): 9%
- growth inhibition ([14]; at 3.7 µM): 12%
- growth inhibition ([14]; at 11.0 µM): 2%
- growth inhibition ([14]; at 33.0 µM): 40%
- growth inhibition ([14]; at 100.0 µM): 96% (active)

SMILES: CCCCCCCCCCCCOC1C(COCCN2CCCC2)OC2OC(C)(C)OC21 (stereo not given)
- growth inhibition ([7]; at 1.2 µM): 36%
- growth inhibition ([7]; at 3.7 µM): 27%
- growth inhibition ([7]; at 11.0 µM): 2%
- growth inhibition ([7]; at 33.0 µM): 97% (active)
- growth inhibition ([7]; at 100.0 µM): 98% (active)
- growth inhibition ([8]; at 1.2 µM): 3%
- growth inhibition ([8]; at 3.7 µM): 2%
- growth inhibition ([8]; at 11.0 µM): 97% (active)
- growth inhibition ([8]; at 33.0 µM): 98% (active)
- growth inhibition ([8]; at 100.0 µM): 98% (active)
- growth inhibition ([1]; at 1.2 µM): 5%
- growth inhibition ([1]; at 3.7 µM): 1%
- growth inhibition [1, 15]: 13%
- growth inhibition ([1]; at 11.0 µM): 98% (active)
- growth inhibition ([1]; at 33.0 µM): 98% (active)
- growth inhibition [1, 16]: 99% (active)
- growth inhibition ([1]; at 50.0 µM): 93% (active)
- growth inhibition ([1]; at 100.0 µM): 98% (active)
- growth inhibition ([2]; at 1.2 µM): 18%
- growth inhibition ([2]; at 3.7 µM): 11%
- growth inhibition [2, 15]: 2%
- growth inhibition ([2]; at 11.0 µM): 97% (active)
- growth inhibition ([2]; at 33.0 µM): 99% (active)
- growth inhibition [2, 16]: 99% (active)
- growth inhibition ([2]; at 50.0 µM): 93.4% (active)
- growth inhibition ([2]; at 100.0 µM): 98% (active)
- growth inhibition ([9]; at 1.2 µM): 11%
- growth inhibition ([9]; at 3.7 µM): 14%
- growth inhibition ([9]; at 11.0 µM): 98% (active)
- growth inhibition ([9]; at 33.0 µM): 98% (active)
- growth inhibition ([9]; at 100.0 µM): 98% (active)
- growth inhibition [3, 15]: 19%
- growth inhibition [3, 16]: 99% (active)
- growth inhibition ([3]; at 50.0 µM): 90.2% (active)
- growth inhibition ([10]; at 1.2 µM): -5%
- growth inhibition ([10]; at 3.7 µM): 23%
- growth inhibition ([10]; at 11.0 µM): 71% (active)
- growth inhibition ([10]; at 33.0 µM): 98% (active)
- growth inhibition ([10]; at 100.0 µM): 98% (active)
- growth inhibition [4, 15]: 42%
- growth inhibition [4, 16]: 97% (active)
- growth inhibition ([4]; at 50.0 µM): 90.3% (active)
- growth inhibition ([5]; at 1.2 µM): -18%
- growth inhibition ([5]; at 3.7 µM): -16%
- growth inhibition [5, 15]: 29%
- growth inhibition ([5]; at 11.0 µM): 96% (active)
- growth inhibition ([5]; at 33.0 µM): 98% (active)
- growth inhibition [5, 16]: 98% (active)
- growth inhibition ([5]; at 50.0 µM): 88.5% (active)
- growth inhibition ([5]; at 100.0 µM): 98% (active)
- growth inhibition ([11]; at 1.2 µM): -13%
- growth inhibition ([11]; at 3.7 µM): -28%
- growth inhibition ([11]; at 11.0 µM): 78% (active)
- growth inhibition ([11]; at 33.0 µM): 98% (active)
- growth inhibition ([11]; at 100.0 µM): 98% (active)
- growth inhibition ([12]; at 1.2 µM): 25%
- growth inhibition ([12]; at 3.7 µM): 27%
- growth inhibition ([12]; at 11.0 µM): 94% (active)
- growth inhibition ([12]; at 33.0 µM): 98% (active)
- growth inhibition ([12]; at 100.0 µM): 98% (active)
- growth inhibition ([13]; at 1.2 µM): 22%
- growth inhibition ([13]; at 3.7 µM): 21%
- growth inhibition ([13]; at 11.0 µM): 97% (active)
- growth inhibition ([13]; at 33.0 µM): 98% (active)
- growth inhibition ([13]; at 100.0 µM): 98% (active)
- growth inhibition [6, 15]: 16%
- growth inhibition [6, 16]: 99% (active)
- growth inhibition ([6]; at 50.0 µM): 90% (active)
